Source: PubChem BioAssay (NCI)
About 83,000 compounds went through this panel and 20% of them were active in at least one assay; those are over-represented in the sample as a whole.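 In brief: 96-well plates, 48 h treatment, single concentration, percent growth endpoint.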 A number with no mark means an inactive call. Activity calls are given as the source filed them.

Tested on: SW-620 colon
Test: NCI-60 one-dose screen, 48 h (100 = growth as untreated, 0 = no growth, -100 = all killed)
Conditions: 10 µM unless noted
Method: Growth inhibition of the SW-620 human tumor cell line is measured as a screen for anti-cancer activity. Cells are grown in 96 well plates and exposed to the test compound for 48 hours. Compounds are tested at a single concentration, which is 10^-5 M for most compounds. The reported endpoint is percent growth (GI% or GIPRCNT), where numbers from 0 - 100% represent growth inhibition, and numbers from -100% - 0 represent cell death. For example, a value of 40 represents 60% growth inhibition. A value of 0 means no net growth occurred over the course of the experiment. A value of -40 indicates 40% of cells at the beginning of the experiment died by the end of the experiment. A value of -100 means all cells are dead at the end of the experiment.
NCI-60 Human Tumor Cell Lines Screen was performed using the standard one-dose NCI protocol, which is described in more detail at https://dtp.cancer.gov/discovery_development/nci-60/default.htm.
Compounds with GIPRCNT values below 10 were considered active. Activity score was based on GIPRCNT using the following formula: […]
Score is 0 for GIPRCNT values of 100 or above, 50 for GIPRCNT values of 0, and 100 for GIPRCNT values of -100.

Row | Structure (SMILES) | growth
1 | COc1ccc(Sc2ccc3[nH]c(=O)nc(N)c3c2)cc1 | 101%
2 | CCCCC(O)Cn1ncc(C(=O)OCC)c1NC(=O)NCc1ccccc1C(F)(F)F (stereo not given) | 104%
3 | O=c1[nH]c(=O)n(Cc2ccc(F)cc2)cc1F | 105% [50 µM]
4 | O=C1C(OCCOc2ccccc2)=C(OCCOc2ccccc2)C(=O)c2ccccc21 | 45.1%
5 | O=C1/C(=C/c2ccc(F)cc2)CN(Cc2cn(CCNc3ccnc4cc(Cl)ccc34)nn2)C/C1=C\c1ccc(F)cc1 | -70.5% (active)
6 | COc1ccc(/C=N/NC(=O)c2cnn(CC(O)Cc3ccccc3)c2N)cc1OC1CCCC1 (stereo not given) | 98.9%
7 | O=C(CC(O)c1ccccc1)Nc1ccccn1 (stereo not given) | 109%
8 | O=c1nc(NO)[nH]c(=O)n1Cc1ccccc1 | 108%
9 | CCOC(=O)c1[nH]c2cc(Cl)ccc2c1[C@@H](C(=O)NC(C)(C)C)N(CC)C(=O)CCCCC#Cc1cccc2c1CN(C1CCC(=O)NC1=O)C2=O (stereo not given in full) | 22.2%
10 | c1ccc(-c2n(Cc3ccc4ccccc4c3)c3ccccc3[n+]2Cc2ccc3ccccc3c2)cc1 | -48.5% (active)
11 | CC[Si](CC)(CC)OC1[C@@H](O[Si](CC)(CC)CC)[C@@H](CNC(=O)NC)O[C@H]1n1cnc2c(NC(=O)Nc3ccccc3)ncnc21 (stereo not given in full) | 71.6%
12 | O=C(N/N=C/c1ccc2c(c1)OCO2)c1cnn2c1NC(c1ccccc1)C2 (stereo not given) | 43.6%
13 | COc1ccc(-c2c3c(N)c4c(nc3nc3c2c(C)nn3-c2ccccc2)CCCC4)cc1 | 68.2%
14 | COc1ccc(OC)c2ncccc12 | 99%
15 | Cc1nc2cc(Nc3nc(Nc4ccc(F)cc4)nc(-c4cccs4)n3)ccc2n1Cc1ccccc1 | 68.1%
16 | COc1cc(CNCCN2C(=O)c3ccc4c5c(ccc(c35)C2=O)C(=O)N(CCNCc2cc(OC)c(OC)c(OC)c2)C4=O)cc(OC)c1OC | -87.3% (active)
17 | COC1(OC)C2(Cl)C=C(c3ccccc3)C1(Cl)C(Cl)=C2Cl (stereo not given) | 115%
18 | Clc1ccccc1Nc1ccc2nnc(-c3ccncc3)n2n1 | 114%
19 | NS(=O)(=O)c1cc(Br)c2c(c1)S(=O)(=O)NCN2 | 109%
20 | CN1CCc2c(c3ccccc3c3ccccc23)C1 | 28.7%

Row | Structure (SMILES) | growth
21 | CSc1nnc(-c2sc3nnc(-c4ccccc4)c(-c4ccccc4)c3c2O)o1 | 92.5%
22 | CSc1ccc(OC(C)=O)cc1C | 105%
23 | Cc1ccc(N=c2nc3sc4c(C)ccc(C)c4n3c(N)c2C#N)cc1 | 105%
24 | O=C(c1ccc2ncc(-c3nc(NC4CC4)ncc3F)n2c1)N1CCOCC1 | 10.2%
25 | Cc1nc2cc(Nc3nc(NCCN)nc(Nc4ccc(F)cc4)n3)ccc2n1Cc1ccccc1 | 73.9%
26 | Cc1ccc(C(=O)Nc2ccccc2N)cc1 | 60%
27 | COc1ccc(OC)c(/C=C2\Oc3cc(O)ccc3C2=O)c1 | 92.2%
28 | O=c1[nH]c(=S)c2c(n1CCCO)CCC2 | 103%
29 | CC1SC(c2ccc(Cl)cc2)N(CCc2cccs2)C1=O (stereo not given) | 12.4%
30 | O=C1c2cc(S(=O)(=O)O)ccc2C(=O)c2c1cccc2[N+](=O)[O-] | 110%
31 | CN1CCN(C(=O)OCCOCCOC(=O)N2CCN(C)CC2)CC1 | 117%
32 | Cc1nn2c(-c3nc4ccc(Cl)cc4[nH]3)c(-c3ccc(F)cc3)nc2s1 | 91.2%
33 | CCC(C)[C@H]1O[C@]2(CC[C@@H]1C)C[C@@H]1C[C@@H](C/C=C(\C)[C@@H](OC3C[C@H](OC)C(O[C@H]4C[C@H](OC)[C@@H](O)[C@H](C)O4)[C@H](C)O3)[C@@H](C)/C=C/C=C3\CO[C@@H]4[C@H](O)C(C)=C[C@@H](C(=O)O1)[C@]34O)O2 (stereo not given in full) | 18.5%
34 | CCCN1CCN(c2ccc3nc(-c4ccc5nc(-c6ccc(C(F)(F)F)cc6)[nH]c5c4)[nH]c3c2)CC1 | -82.6% (active)
35 | CCCCC1COc2cccc3c(SCC(=O)N(C)c4cccc5ccccc45)cc[n+]1c23 (stereo not given) | 105%
36 | COCCOC1=C(Cl)C(=O)c2ccccc2C1=O | -3.69% (active)
37 | O=S(=O)(Nc1ccc(Cl)c(Cl)c1)c1ccc(-c2cnc(C3CC3)o2)cc1 | 12.8%
38 | O=C(COc1cccc(/C=C2\COc3ccccc3C2=O)c1)c1ccccc1 | -81.7% (active)
39 | Cc1ccc2nc(NC(=O)CSC(=S)N3CCN(C)CC3)sc2c1 | 106%
40 | O=c1oc2ccccc2cc1-c1csc(N/N=C/c2cc3ccccc3nc2Cl)n1 | 106%
